From PubChem BioAssay (EPA / NIEHS) come the findings set out here.

The term AC50 denotes the concentration at which the activity in the assay is half-maximal.

Assay [1] is described as follows: TOX21_p53_BLA_p2_viability: Viability Assessment in the Tox21 HCT-116 p53 Agonism Beta-lactamase Assay, Phase 2 (AID 2283591).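 Also: compound exposure lasted 16 h at 37 °C; actives lower the ATP signal meaning cytotoxicity.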 Put shortly: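 HCT116 p53-bla cells, 4000/well, dosed after 5 h plating (217-fold dilution of DMSO stocks) and incubated 16 h at 37C. Viability taken as cellular ATP by CellTiter-Glo luminescence after 30 min RT; signal loss marks cytotoxicity.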

Assay [2] has as its target Cellular tumor antigen p53 (Homo sapiens) (UniProt P04637). The assay is described as follows: TOX21_p53_BLA_p2_ratio: Tox21 HCT-116 p53 Agonism Beta-lactamase Assay, Ratio, Phase 2 (AID 2283592). The gist of the method: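 Read-out is the blue/green (460/530 nm, 405 nm excitation) ratio after 2 h CCF4-AM loading, fitted as gain versus DMSO. Compounds, pinned at 217-fold dilution from DMSO stocks, stayed 16 h on HCT-116 beta-lactamase reporter cells seeded 5 h earlier.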

Assay [3] is described as follows: TOX21_p53_BLA_p3_viability: Viability Assessment in the Tox21 HCT-116 p53 Agonism Beta-lactamase Assay, Phase 3 (AID 2283593).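 Also: cells exposed to compound for 16 h before reading.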 The gist of the method:
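HCT116 cells, 4000/well, dosed 5 h after plating by pin transfer (217-fold dilution from DMSO stock) and incubated 16 h at 37C, 5% CO2. Viability read as ATP luminescence with CellTiter-Glo after 30 min at room temperature.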

Assay [4] concerns the target Cellular tumor antigen p53 (Homo sapiens) (UniProt P04637). The experiment in a line: TOX21_p53_BLA_p3_ratio: Tox21 HCT-116 p53 Agonism Beta-lactamase Assay, Ratio, Phase 3 (AID 2283596). The gist of the method: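 Cells were seeded at 4000/well, rested 5 h at 37C, then dosed with DMSO compound solutions (217-fold dilution) for 16 h. CCF4-AM substrate was loaded for 2 h at room temperature, and the 460/530 nm emission ratio was fitted for gain of signal versus DMSO.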

A short description of assay [5]: TOX21_p53_BLA_p4_viability: Viability Assessment in the Tox21 HCT-116 p53 Agonism Beta-lactamase Assay, Phase 4 (AID 2283597).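 Also: hits lower the luminescence signal meaning cytotoxicity.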 The gist of the method: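 Cytotoxicity as reduced cellular ATP (CellTiter-Glo luminescence, 30 min room temperature), measured in the same wells following the CCF4 FRET p53 reading. Human HCT-116 cells received compounds in DMSO (217-fold dilution) for 16 h.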

For assay [6], the target named is Cellular tumor antigen p53 (Homo sapiens) (UniProt P04637). The assay is described as follows: TOX21_p53_BLA_p5_ratio: Tox21 HCT-116 p53 Agonism Beta-lactamase Assay, Ratio, Phase 5 (AID 2283599). Put shortly:
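HCT-116 p53-bla cells (4000/well) plated 5 h, dosed with compound (217-fold DMSO dilution) for 16 h at 37 C; CCF4-AM substrate 2 h at room temperature. Activity is the 460/530 nm emission ratio (405 nm excitation), fitted in gain-of-signal direction versus DMSO.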

Assay [7] in a line: TOX21_p53_BLA_p5_viability: Viability Assessment in the Tox21 HCT-116 p53 Agonism Beta-lactamase Assay, Phase 5 (AID 2283600). The gist of the method: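 Viability came from CellTiter-Glo ATP luminescence, read after 30 min at room temperature. Before this, HCT-116 p53-bla cells (4000/well) had 16 hours of compound exposure at 37C, with DMSO stocks diluted 217-fold on transfer.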

The target of assay [8] is Cellular tumor antigen p53 (Homo sapiens) (UniProt P04637). The assay is described as follows: TOX21_p53_BLA_p4_ratio: Tox21 HCT-116 p53 Agonism Beta-lactamase Assay, Ratio, Phase 4 (AID 2283601). The gist of the method: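 HCT-116 p53 beta-lactamase reporter cells (4000/well) preincubated 5 h, then compound (217-fold dilution of DMSO stock) for 16 h at 37C. CCF4-AM substrate added 2 h at room temperature; 460/530 nm emission ratio fitted upward versus DMSO.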

Assay [9] can be described thus: CCTE_Harrill_HTTr_Viability_MCF7: CCTE's 6-hour Cell Viability Assessment for the High-Throughput Transcriptomics (HTTr) Platform, in MCF-7 cells cultured in DMEM + 10% fetal bovine serum, Harrill Lab (AID 2284010; active = hit-call score of the fitted dose curve at least 0.9, where 1 is the maximum; inactive = score below 0.9). The gist of the method: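 Eight-point concentration series, six-hour exposure. Propidium iodide exclusion imaged to assess membrane integrity as a cytotoxicity readout; bidirectional fitting was done with DMSO as negative control and activity baseline.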

A short description of assay [10]: CCTE_Harrill_HTTr_Apoptosis_MCF7: CCTE's 6-hour Apoptosis Assessment for the High-Throughput Transcriptomics (HTTr) Platform, in MCF-7 cells cultured in DMEM + 10% fetal bovine serum, Harrill Lab (AID 2284011; active = hit-call score of the fitted dose curve at least 0.9, where 1 is the maximum; inactive = score below 0.9). The gist of the method: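 High-content imaging of CellEvent Caspase 3/7 Green signal follows a six-hour exposure, with eight concentrations per chemical. MCF-7 cells grown in DMEM plus 10% fetal bovine serum; activity fitted in both directions against DMSO.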

The nature of assay [11]: CCTE_Harrill_HTTr_CellCount_MCF7: CCTE's Cell Proliferation Assessment for the High-Throughput Transcriptomics (HTTr) Platform, Harrill Lab (AID 2284012).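 Also: count of Hoechst-stained nuclei per well by high-content imaging in MCF-7 cells; cells exposed to compound for six hours; intended direction is loss of nuclei count meaning fewer cells.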 The gist of the method:
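For this full-screen endpoint, MCF-7 cultures received eight compound dilutions for six hours. Well nuclei counts from Hoechst imaging were analyzed relative to DMSO.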

Each structure is given as a SMILES string. Records with an inconclusive call do not appear. Calls of active or inactive are those of the source. The calls were made as follows, unless noted: active = hit-call score of the fitted dose curve at least 0.9, where 1 is the maximum; inconclusive = response in the unintended direction; inactive = score below 0.9.

Chain of Cellular tumor antigen p53 (Homo sapiens) (P04637 whole entry, looked up): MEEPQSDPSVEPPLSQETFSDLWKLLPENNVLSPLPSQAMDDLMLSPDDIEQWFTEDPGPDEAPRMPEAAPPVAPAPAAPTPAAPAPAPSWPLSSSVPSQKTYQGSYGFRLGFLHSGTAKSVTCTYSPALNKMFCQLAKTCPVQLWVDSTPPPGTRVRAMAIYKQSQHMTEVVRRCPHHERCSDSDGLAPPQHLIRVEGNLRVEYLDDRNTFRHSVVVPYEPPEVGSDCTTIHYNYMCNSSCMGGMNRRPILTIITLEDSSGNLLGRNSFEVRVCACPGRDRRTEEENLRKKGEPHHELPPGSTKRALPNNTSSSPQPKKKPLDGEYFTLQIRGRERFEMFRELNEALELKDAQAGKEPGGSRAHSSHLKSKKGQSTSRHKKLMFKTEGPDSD

Consider `Cc1nc2sccn2c(=O)c1CCN1CCC(=C(c2ccc(F)cc2)c2ccc(F)cc2)CC1`, for which the AC50 in [1] was 37.8 µM (active); in [2], 36.5 µM (active); in [3], 8.52 µM (active); in assay [5] it was 23 µM (active). In addition, the result in assay [4], in [6], in assay [7] and in assay [8] was inactive.
For the molecule `CC1(C)S[C@@H]2[C@H](NC(=O)[C@H](N)c3ccc(O)cc3)C(=O)N2[C@H]1C(=O)O`, the outcome in assay [1], in [2], in assay [3], in assay [4], in assay [5] and in assay [6] was inactive. For the same molecule, the result in [7] and in [8] was inactive.
With `CNC(=O)c1cc(Oc2ccc(NC(=O)Nc3ccc(Cl)c(C(F)(F)F)c3)cc2)ccn1`, the call in assay [1], in assay [3], in [5], in [7] and in assay [8] was inactive. Moreover, the AC50 in assay [2] is 7.13 µM (active); in assay [4] it was 5.52 µM (active); in assay [6], 6.76 µM (active).
For `O=S(=O)(c1ccccc1)c1ccc(Cl)cc1`, the molecule was classed as inactive in assay [1], in [2], in assay [3], in assay [4], in assay [5] and in [6]. Moreover, the outcome in assay [8] was inactive.
Take `CN(C)C(=O)C(CCN1CCC(O)(c2ccc(Cl)cc2)CC1)(c1ccccc1)c1ccccc1`: the outcome in assay [1], in assay [2], in assay [3], in assay [4], in assay [6] and in [7] was inactive. For the same molecule, the outcome in assay [8] was inactive. Further, the AC50 in [5] is 26.6 µM (active).
In the case of `O=C(O)CN(CCN(CC(=O)O)CC(=O)O)CC(=O)O`, the molecule was called inactive in assay [1], in assay [2], in assay [3], in assay [4], in [5] and in assay [6]. Further, the molecule was classed as inactive in assay [7], in assay [8], in assay [9] and in assay [10].
As to `CC(=O)OCCN(CCOC(C)=O)c1ccc(N=Nc2ccc([N+](=O)[O-])cc2C#N)cc1`, the molecule was called inactive in assay [1], in [2], in [3], in assay [4], in assay [5] and in assay [6]. Besides, the outcome in assay [8] was inactive.
As for `C#C[C@]1(O)CC[C@H]2[C@@H]3CCC4=C/C(=N/O)CC[C@@H]4[C@H]3CC[C@@]21CC`, the call in [1], in [2], in assay [3], in assay [4], in [6] and in assay [8] was inactive. In addition, in assay [5], the AC50 was 38.1 µM (active).
In the case of `CC(=O)NCCCS(=O)(=O)O`, the molecule was called inactive in assay [1], in assay [2], in [3], in [4], in assay [5] and in [6]. In addition, the call in assay [7], in assay [8], in assay [9], in assay [10] and in assay [11] was inactive.
In the case of `CCC(C)(C)c1ccc(CC(C)CN2C[C@@H](C)O[C@@H](C)C2)cc1` (some centres undefined), the molecule was called inactive in assay [1], in [2], in assay [3], in assay [4], in [6] and in [8]. Further, in assay [5], the AC50 is 32.7 µM (active).
Consider `CCOc1ccccc1O[C@H](c1ccccc1)[C@H]1CNCCO1`, for which the outcome in [1], in assay [2], in assay [3], in [4], in assay [5] and in assay [6] was inactive. The result in assay [8] was inactive.
`CCOC(=O)n1ccn(C)c1=S`: the result in [1], in assay [2], in [3], in [4], in [5] and in [6] was inactive. Besides, the result in assay [7], in [8], in [9], in assay [10] and in assay [11] was inactive.
As to `O=C1Cc2cc(CCN3CCN(c4nsc5ccccc45)CC3)c(Cl)cc2N1`, the result in [1], in assay [2], in [3], in [4], in assay [5] and in [6] was inactive. In addition, the outcome in assay [7] and in assay [8] was inactive.
As for `CCCCCCCCCCCCCC(=O)OCC(COP(=O)([O-])OCC[N+](C)(C)C)OC(=O)CCCCCCCCCCCCC` (centres undefined), the outcome in [1], in [2], in assay [4], in assay [5], in assay [6] and in [8] was inactive. The AC50 in assay [3] was 42.8 µM (active).
On to `Clc1cccc(Cl)c1NC1=NCCN1`, for which the result in assay [1], in assay [2], in assay [3], in assay [4], in assay [5] and in assay [6] was inactive. Further, the molecule was called inactive in assay [7], in assay [8], in [9], in [10] and in [11].
For `C[C@@H]1C[C@H]2O[C@@]3(O[C@@H]2C(C)(C)O)[C@H](O)[C@@]2(C)[C@@H]4CC[C@H]5C(C)(C)[C@@H](O[C@@H]6OC[C@@H](O)[C@H](O)[C@H]6O)CC[C@@]56C[C@@]46CC[C@]2(C)[C@@H]13`, the molecule was called inactive in assay [1], in assay [2], in assay [3], in assay [4], in assay [5] and in assay [6]. In addition, the outcome in assay [8] was inactive.
Consider `CN(C)CCOC(=O)COc1ccc(Cl)cc1`, for which the call in assay [1], in assay [2], in assay [3], in assay [4], in [5] and in [6] was inactive. For the same molecule, the molecule was classed as inactive in assay [7], in [9], in assay [10] and in assay [11].
As to `NNc1ccc(C(=O)O)cc1`, the call in assay [1], in assay [2], in [3], in [4], in assay [5] and in assay [6] was inactive. For the same molecule, in [8], the result was inactive.
On to `O=C(C=Cc1ccc(O)c(O)c1)O[C@@H]1C[C@@](OC(=O)C=Cc2ccc(O)c(O)c2)(C(=O)O)C[C@@H](O)[C@@H]1O`, for which the molecule was called inactive in assay [1], in assay [2], in [3], in [4], in assay [5] and in [6]. In addition, the result in assay [8] was inactive.
`CCOC(=O)[C@H](CCc1ccccc1)N[C@@H](C)C(=O)N1[C@H](C(=O)O)C[C@@H]2CCC[C@@H]21`: the molecule was called inactive in [1], in assay [2], in [3], in assay [4], in assay [5] and in assay [6]. In addition, the outcome in assay [8] was inactive.
Consider `CCCCC(=O)O[C@]1(C(=O)CO)[C@@H](C)C[C@H]2[C@@H]3CCC4=CC(=O)C=C[C@]4(C)[C@@]3(F)[C@@H](O)C[C@@]21C`, for which the molecule was classed as inactive in [1], in assay [2], in [3], in assay [4], in [6] and in assay [7]. Moreover, the outcome in assay [8], in assay [9], in assay [10] and in [11] was inactive. For the same molecule, the AC50 in assay [5] was 38.7 µM (active).
